NPR2 activator: GC-B (human) receptor activation. P20594. HEK293-GC-B cells, CNP EC30, cGMP TR-FRET; 0% at EC30 CNP, 100% saturating CNP. activation, % at 10 µM. actives 0.11% (n = 370,000);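 active means activation at 10 µM reaching about 35% in either raw or pattern-adjusted values, limit read from the data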
Rev-erbA mod: modulates human Rev-erb alpha binding to DNA | P20393 | Rev-erbα–FITC-DNA binding, fluorescence polarization, 90 min | activity, % at 10 µM | actives 0.79% (n = 370,000);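 active means activity above about 14%, limit read from the data; passing the limit was not always enough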;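 further: 0% = DMSO wells with 35 nM protein and 100% = DMSO wells with 750 nM protein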
GC-A act: GC-A (human) enzyme activation | P16066 | HEK293 GC-A cells, cGMP TR-FRET, EC30 ANP; 0% at EC30 ANP, 100% saturating ANP | activation, % at 10 µM | actives 0.14% (n = 370,000); in the data active means activation above about 40%
V-ATPase pH: alters yeast V-ATPase proton transport; S. cerevisiae, pHLuorin cytosolic pH fluorescence; response, % at 10 µM; actives 0.37% (n = 350,000); AID 504577; in the data active means response mostly above about 7.3%, no sharp cut-off; inactive means mostly below about 5.4%; further: actives read high
PG9 binder: small molecules binding HIV-1 gp120 antibody PG9; AID 624416; actives 0.43% (n = 360,000); inhibition, % at 6.7 µM; TR-FRET gp120-PG9 antibody binding; in the data active means inhibition above about 8.5%
Rev-erbA confirm: confirmation of modulators of human Rev-erb alpha DNA binding. shares compounds with Rev-erbA mod. Rev-erb alpha FITC-DNA binding, fluorescence polarization, 90 min. activation, % at 25 µM. actives 61% (n = 3,000);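 active means activation at or above a set limit, or at least 3 SD above the negative control mean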;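 further: 0% = 35 nM protein with DMSO and 100% = 750 nM protein high control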
RORg DNA counter: affects RORgamma DNA binding in a Rev-erb alpha counter-screen; shares compounds with Rev-erbA mod; purified RORgamma protein-FITC-DNA binding, fluorescence polarization; IC50, µM; actives 8% (n = 910); AID 1259320;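 active means Compounds whose fitted half-maximal concentration for disrupting protein-DNA binding is below 10 micromolar; the record names Rev-erb in its text, so the target is in doubt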
* hit, by the source's call; i = inactive; nt = no result given. The list is not random: actives were taken first. Their share in the collection is about 1.6%.

SMILES	NPR2 activator	Rev-erbA mod	GC-A act	V-ATPase pH	PG9 binder	Rev-erbA confirm	others
Nn1c(SCC(=O)NC2CCCCC2)nnc1-c1cc(-c2ccc(Cl)cc2)n[nH]1	-11.4	-4.7	20.1	nt	nt	nt
COc1ccc(C2C(C(=O)Nc3ccc(Cl)cc3)CCC(=O)N2c2ccc(OC)cc2)cc1 (stereo unspecified)	-4.2	-3.4	-0.4	nt	nt	nt
COc1ccc(-c2c(C(F)(F)F)oc3cc(OCC(=O)Nc4ccccc4C(F)(F)F)ccc3c2=O)cc1OC	0.8	37.0*	1.1	-1.1	-1.5	20.1*
COc1ccc(-n2c(=O)[nH]cc(C(=O)Nc3ccc4c(c3)OCCO4)c2=O)cc1OC	4.1	-1.4	3.8	-0.8	-1.8	nt
CCc1nc(SCC(=O)N2CCCc3ccccc32)c2oc3ccccc3c2n1	-1.8	-4.8	1.2	-6.6	0.5	nt
CC(C)(C)n1nc(-c2ccc(Cl)cc2)c2c(N)ncnc21	12.3	-6.4	3.0	3.0	0.8	nt
Cc1cc(=O)oc2cc(OCC3CC(c4ccc(Cl)cc4)=NO3)ccc12 (stereo unspecified)	-12.1	79.6*	-6.2	-5.9	-1.0	71.6*	RORg DNA counter=i
CCOC(=O)c1sc(Nc2nc(C)cc(OC)n2)nc1C	7.3	14.6*	11.5	1.4	2.2	6.5
O=C(c1ccc2c(=O)n(Cc3ccccc3)c(=S)[nH]c2c1)N1CCOCC1	0.2	-1.4	5.7	-1.1	0.0	nt
O=C(Nc1ccccc1)c1ccc(N2CCN(c3ccccn3)CC2)c(S(=O)(=O)N2CCOCC2)c1	5.2	0.5	1.3	-2.6	0.9	nt
COc1ccc(CN2C[C@]3(C=C(C)Cn4c(=O)n(-c5ccccc5)c(=O)n43)N=C2NC(=O)c2ccccc2)c(OC)c1	4.8	2.3	-1.4	nt	nt	nt
Cc1nn(C)c(C)c1N1C(=O)c2cccc3c(N)ccc(c23)C1=O	5.0	174.7*	3.9	-60.1	-8.9	156.7*	RORg DNA counter=1.83*
COc1ccc2cc(CCN3C(=O)c4ccccc4C3=O)c(=O)[nH]c2c1	3.0	27.7*	7.7	0.1	0.6	20.1*
CC(=O)c1sc(NC(=O)c2ccccc2F)nc1-c1ccccc1	-1.4	17.0*	5.4	-1.1	1.8	11.0
CCc1nnc(NC(=O)C2CCN(c3ncnc4sc(C)c(C)c34)CC2)s1	5.8	35.1*	-8.1	5.6	-0.7	5.8
COc1ccc2c(c1)-c1c(ssc1=S)C(C)(C)N2C(=O)CSC1=NCCS1	-9.3	21.2*	-9.7	-1.9	-0.5	30.4*
Cc1nc(SCC(=O)Nc2ccc3c(c2)OCO3)c(C#N)c2c1CCCC2	2.1	-2.1	0.1	0.1	-1.6	nt
NS(=O)(=O)c1ccc(CCNC(=O)c2ccc(Cl)s2)cc1	1.9	2.9	0.7	0.7	1.8	nt
CCC(C)(C)C1CCC2(CC1)NC(=O)N(CC(=O)Nc1nc(-c3ccc(C)cc3)cs1)C2=O (stereo unspecified)	4.6	-0.7	6.7	1.1	1.3	nt
O=C(CSc1nnc(-c2ccccc2F)n1Cc1ccco1)Nc1ccccc1-c1ccccc1	-12.5	-10.3	-6.9	nt	nt	nt
NC(=O)C1(N2CCCCC2)CCN(C(=S)Nc2ccc(F)c(Cl)c2)CC1	1.1	13.3*	2.7	5.4	-2.2	-6.0
O=C(O)CN1C(=O)/C(=C/C=C/c2ccccc2)SC1=S	0.1	0.6	-1.8	-1.3	-2.9	nt
O=C1CCC[C@H]2C[C@H](NCc3ccccc3F)CC[C@]23CCCN13	-4.1	3.1	2.6	nt	nt	nt
COc1cccc(-n2nnnc2SCC(=O)Nc2ccc3c(c2)OCCO3)c1	6.6	30.3*	0.7	-4.0	1.9	46.0*	RORg DNA counter=i
Cc1ccc(-c2csc3nc[nH]c(=S)c23)cc1C	5.7	24.4*	-2.6	-3.7	-0.8	31.6*	RORg DNA counter=>40
SMILES	NPR2 activator	Rev-erbA mod	GC-A act	V-ATPase pH	PG9 binder	Rev-erbA confirm	others
Cc1ccc(S(=O)(=O)N2CCN(C(=O)CNC(=O)c3sc4ccccc4c3Cl)CC2)cc1	-3.3	22.6*	-3.2	-2.4	-0.3	5.1
CCOc1ccccc1NC(=O)CCSc1nc2n[nH]c(C)c2c(=N)n1-c1ccccc1Cl	-4.9	34.7*	-3.7	-0.9	41.1*	15.6
CC1=NN(c2ccccc2)C(=O)/C1=C\C=C1/N(C)c2ccccc2C1(C)C	-3.0	79.0*	2.3	-2.5	-3.9	87.2*	RORg DNA counter=8.63*
CCOC(=O)c1c(-c2cccs2)csc1NC(=O)c1ccco1	-14.0	35.8*	1.5	-0.5	-2.4	10.9
Cc1ccccc1-n1c(SCC(=O)Nc2ccccc2Cl)nc2n[nH]c(C)c2c1=N	1.7	0.1	3.2	1.9	-1.1	nt
O=C(Nc1ccccc1)Nc1nc2ncccn2c1-c1ccc(F)cc1	-3.9	3.5	0.9	nt	nt	nt
Cc1ccccc1CN1CCCCC(NC(=O)C2CCC2)C1=O (stereo unspecified)	0.7	3.4	0.4	nt	nt	nt
Cc1ccc(CNC(=O)Cn2nnc(C(=O)Nc3cccc(C)c3C)c2N)cc1	1.8	-3.0	4.2	0.6	2.8	nt
COc1ccc(NC(=O)CSc2nncc3ccccc23)cc1	-2.4	-2.4	-3.2	-2.5	1.9	nt
COc1cc(/C=C2/C(=N)N3C=CSC3=NC2=O)ccc1OCCCOc1ccccc1C	-3.7	0.8	-7.8	-0.3	-1.3	nt
CCOC(=O)C1CCCN(C2=NC(=O)/C(=C/c3ccc(N(C)C)cc3)S2)C1 (stereo unspecified)	2.3	26.8*	-2.9	4.5	-13.7	16.1
Cc1ccc(C(=O)CSc2ncnc3sc4c(c23)CCCC4)cc1	1.2	34.3*	1.1	-4.4	-1.3	18.4*
Cn1c(SCC(=O)NCCN2CCCCC2)nc2cccnc21	-4.7	-1.6	2.7	nt	nt	nt
CC(C)Cc1nc2sc3c(=O)[nH]cnc3c2c2c1CCC2	1.8	38.1*	3.2	-0.6	3.7	9.4
COc1ccc(Oc2nc(-c3cccnc3)nc3ccccc23)cc1	-22.9	5.2	-23.9	7.3	-2.5	nt
Cc1cc(OCC(=O)NCc2cccnc2)c2c(C)c(C)c(=O)oc2c1	-7.8	-4.8	-10.6	-5.2	0.3	nt
CN1C(=CC=C2C=C(I)C(=O)C(I)=C2)C(C)(C)c2ccccc21	-15.1	-4.2	-13.0	-0.9	-1.0	nt
Cc1ccc2nc(/C(C#N)=C/c3ccc(-c4ccccc4C(=O)O)o3)[nH]c2c1	-1.3	40.7*	3.8	2.3	-17.6	30.7*	RORg DNA counter=>40
Cc1cc(Br)cn2c(Cc3cccc(Cl)c3)c(-c3cccc(Cl)c3)nc12	-0.9	22.9*	-10.1	nt	4.8	13.2*
CCN(CC)C(=O)CSC1=C(C#N)C(c2cccs2)C=C(C)N1 (stereo unspecified)	11.6	56.2*	16.0	3.0	-0.6	41.8*	RORg DNA counter=>40
C[C@H]1CN(S(=O)C(C)(C)C)[C@@H](CCO)/C1=C\c1ccccc1 (stereo partly specified)	3.9	15.2*	-1.4	-2.4	1.2	-0.9
O=c1[nH]c(=O)n(C2C[C@@H](O)[C@@H](CO)O2)cc1F (stereo partly specified)	nt	10.8	nt	nt	nt	nt
FC(F)(F)c1cc(-c2ccccn2)nc2cc(-c3ccccc3)nn12	-8.1	45.5*	-5.9	1.1	-0.1	23.6*
CCN1C(=O)C(=CC=CN(C)c2ccccc2)SC1=S	2.3	42.5*	0.1	0.8	-1.9	45.9*	RORg DNA counter=>40
